Compound activity: PubChem, National Center for Advancing Translational Sciences (NCATS)
In the library only some 21% were active in any assay of this set; here they are far more common.
Pf growth 48h: inhibits P. falciparum growth in the first generation, 48 h; P. falciparum luciferase growth in erythrocytes, 48 h; Potency, µM (top dose mostly 28.7 µM), inactives show at the top dose activity change, negative = inhibition, most hits filed as inhibitors; 310,000 tested, 5.9% active; AID 504832; further: potency means the concentration at half of the fitted maximal effect; on the % scale 0 is the no-effect control and ±100 the full control effect
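Growth was read as firefly luciferase luminescence after a 48 h, 37 C, 5% CO2 exposure of compounds to reporter-bearing P. falciparum cultures (0.1% parasitemia, 2% hematocrit final) in Albumax-supplemented RPMI 1640.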
CHX counter: counter-screen hit for Shiga toxin inhibitors, cycloheximide | cell reporter, cycloheximide protein synthesis inhibition counterscreen | max response, % | 300,000 tested, 12% active; in the data active means max response mostly above about 13%, no sharp cut-off; inactive means mostly below about 14%; further: read at 38.3 µM for the half of the compounds with a filed dose; 0% is about no effect
NS1 inh: inhibitors of influenza NS1 protein function | 270,000 tested, 0.4% active | Potency, µM (highest dose often 46.1 µM), without a hit: top-dose activity, positive = more growth | AID 2326; calls by dose curve; further: potency means the concentration at half of the fitted maximal effect; actives are rising curves; nearly all actives have a fitted effect of over 50% in size
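A cell-based growth assay was used: compounds that relieve NS1-induced slow growth of budding yeast raise OD600. Assay medium was yeast nitrogen base with ammonium sulphate and -URA supplement, pH 6.0, with 2% galactose.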
Shiga inhibitor: blocks Shiga toxin action in Vero cells. Vero cells, Shiga toxin protein synthesis inhibition reporter. inhibition, % at 38.7 µM. 290,000 tested, 9.2% active. AID 2315; in the data active means inhibition mostly above about 28%, no sharp cut-off; inactive means mostly below about 43%; further: 0% is about no effect
SARS PLpro yeast: inhibitors of SARS-CoV papain-like protease in yeast. 330,000 tested, 0.19% active. AID 485353. Potency, µM (series often up to 32.9 µM), for the others: at the top dose activity, positive = growth rescue, actives largely listed as activators. S. cerevisiae expressing SARS-CoV PLpro, growth rescue; calls by dose curve; further: potency means the concentration at half of the fitted maximal effect; 0% is about no effect; nearly all actives have a fitted effect of over 55% in size
Pf growth 96h: P. falciparum growth inhibition at 96 hours; P. falciparum luciferase reporter growth, 96 h; AID 504834; Potency, µM (titrated, usually from 28.7 µM), for inactives: at the highest dose activity change, negative = inhibition, usual class: inhibitors; 320,000 tested, 6.9% active; further: potency means the concentration at half of the fitted maximal effect; on the % scale 0 is the no-effect control and ±100 the full control effect
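Compounds incubated with erythrocytes infected by luciferase-expressing P. falciparum (2% hematocrit, 0.05% parasitemia final) for 96 hours, 37 C in 5% CO2. Growth inhibition scored as decreased luciferase luminescence.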
Active calls of the source: *; i = inactive; u = inconclusive; x = no result given; + = active, no number. Unless noted, the call rests on the fitted dose curve; in most records, active means well fitted inhibition curve with a large enough effect; inconclusive means small, poorly fitted or top-dose-only effect, or another doubt; inactive means no such curve, though single readings can be large or run the other way.

SMILES	Pf growth 48h	CHX counter	NS1 inh	Shiga inhibitor	SARS PLpro yeast	Pf growth 96h
C/C(N)=C(/C#N)C(=O)COc1ncnc2ccccc12	26.8%	-2.8	2.2%	34.2	-0.9%	-3.0%
OCCN1CCN(CCC=C2c3ccccc3Sc3ccc(Cl)cc32)CC1	u	x	x	x	x	4.55µM*
Cc1cc(OC(C)C(=O)NNC(=O)Nc2ccc(F)cc2F)cc(C)c1Cl (stereo not drawn)	7.1%	0.6	14.6%	8.4	-4.7%	-20.3%
Cc1ccc(CN(C)C(=O)CN2C(=O)NC(c3ccccc3)(c3ccccc3)C2=O)c(C)c1	13.1µM*	x	x	x	0.5%	u
N#C/C(=N\Nc1cccc(C(F)(F)F)c1)C(=O)c1ccsc1	142.1%	67.6*	-65.3%	93.7*	-6.2%	-3.7%
Clc1ccccc1Cn1nnc2c(NCC3CC3)ncnc21	u	16.6	-1.6%	22.4	-5.6%	u
Cc1c(C(=O)O/N=C(\N)c2ccccn2)cccc1[N+](=O)[O-]	-29.3%	21.5*	-43.4%	28.1	-3.2%	u
O=C(CS(=O)(=O)c1c[nH]c2ccccc12)N1CCCCCC1	11.6%	-3.6	x	-11.6	-0.6%	-23.2%
CCOC(=O)N1CCC(NC(=O)Cn2ncc3ccccc32)CC1	x	-2.8	-11.0%	-3.1	5.0%	97.4%
Cn1cc(C(=O)N2CCc3ccccc3C2)c(=O)c2cc(S(=O)(=O)N3CCCCC3)ccc21	-17.0%	-2.2	5.5%	-16.3	-11.2%	3.7µM*
CCCCN1CN=C(Nc2nc3ccccc3o2)NC1	56.8%	61.8*	2.8%	116.2*	-1.1%	158.9%
COCCCNC(=S)NNC(=O)Cn1nc(C)c(Br)c1C	26.4%	-2.2	-4.3%	-7.0	20.9%	9.28µM*
CCN(C[C@H]1N[C@@](Cc2ccccc2)(C(=O)OC)[C@H]2C(=O)N(C)C(=O)[C@@H]12)C(=O)Nc1ccc(F)cc1	x	x	x	x	2.0%	x
CCOC(=O)N1CCC(Nc2ncnc3c2cnn3-c2ccccc2)CC1	u	2.6	-57.3%	17.8	-13.6%	33.2%
CCOc1ccc(NC(=O)CC2C(=O)N(C)C(=S)N2Cc2ccc3c(c2)OCO3)cc1 (stereo not drawn)	12.4%	-1.0	11.2%	12.4	10.9%	u
Cc1ccc(C(=O)CNc2ccc(Cl)cc2)cc1	98.0%	41.9*	x	86.0*	-15.6%	u
CCOC(=O)CN(Cc1sccc1C)C(=O)Nc1ccc(OCC)cc1	1.3%	-3.0	-5.0%	-2.8	9.4%	u
CCOC(=O)/C(O)=C/c1ncc(C(F)(F)F)cc1Cl	37.4%	2.2	-9.1%	43.3	-0.7%	30.1%
Cc1cccc(-n2c(SCC(=O)NCc3ccco3)nnc2-c2ccco2)c1	u	-4.3	1.0%	4.4	8.4%	5.22µM*
O=S(=O)(Nc1cccc(S(=O)(=O)N2CCCC2)c1)c1ccc(Cl)cc1	x	x	x	x	-5.1%	x
COc1ccc(-n2c(C)c(C)c3c(N)ncnc32)cc1	12.5%	6.9	4.9%	1.8	-10.8%	-15.8%
O/N=C/c1ccnc(SCc2ccc(Cl)cc2)n1	141.6%	51.2*	-35.6%	74.7*	-1.2%	326.3%
Fc1ccc(-c2nnsc2Sc2ccccn2)cc1	29.5%	33.6*	x	67.1*	1.0%	8.6%
O=C(/C=C/c1ccco1)NC1=NCCS1	148.9%	61.1*	13.7%	42.7*	-3.0%	u
COc1ccccc1C(=O)n1nc(-c2ccccc2)nc1NCc1ccco1	45.8%	20.6*	-132.5%	46.2	-34.3%	-48.7%
SMILES	Pf growth 48h	CHX counter	NS1 inh	Shiga inhibitor	SARS PLpro yeast	Pf growth 96h
COc1cc(OC)c(C2=Nc3ccc(Br)cc3C(c3ccccc3)N2CC(=O)NN)cc1OC (stereo not drawn)	u	3.7	x	-5.9	-2.8%	u
O=C(CC1CC2CCC1C2)N1CCN(S(=O)(=O)c2ccccc2C(F)(F)F)CC1 (stereo not drawn)	11.7µM*	x	x	x	11.8%	u
COc1cc(OC)cc(-c2c(-c3cccs3)c3cc(-c4ccc(OCc5ccccc5)cc4)ccc3n2C)c1	x	x	x	x	-1.6%	x
CCOC(=O)c1ccc(Nc2ncnc3ccc(C)cc23)cc1	u	6.2	-58.6%	9.6	-4.0%	-5.8%
O=C1C(=C(O)c2ccccc2)C(=O)c2ccccc21	u	14.2*	-15.9%	23.7	0.3%	-7.0%
CCOc1ccc(-c2ccc(SCc3ccccn3)nn2)cc1	34.4%	40.5*	x	59.4*	-2.5%	-31.3%
Cc1nc(Sc2ccc(Cl)cc2)c(C#N)c(C)c1[N+](=O)[O-]	u	6.3	-3.0%	-7.7	0.7%	11.7µM*
Cc1nc2c(sc3nc(N4CCOCC4)c4c(c32)CC(C)(C)OC4)c(-c2ccc(Cl)cc2)c1C(=O)O	13.1µM*	-2.0	u	7.2	-0.5%	9.28µM*
COc1ccc(C(=O)NCCOC(C)C)cc1OC1CCN(C(C)=O)CC1	10.9%	-2.6	-3.8%	8.9	-0.9%	10.4µM*
O=C(O)COc1ccccc1/C=N/NC(=O)c1ccc(F)cc1	23.0%	3.2	x	3.0	-6.2%	15.5%
COc1cc(OC)cc(-c2c(-c3cccs3)c3cc(-c4ccc5cc[nH]c5c4)ccc3n2C)c1	10.4µM*	x	x	x	-1.0%	u
N/C(=N\OC(=O)c1ccco1)c1ccccc1	320.6%	32.4*	-7.0%	+	-20.3%	13.4%
CC(C(=O)Nc1cccc([N+](=O)[O-])c1)[n+]1ccccc1 (stereo not drawn)	16.7%	0.3	6.2%	12.4	-2.4%	-42.9%
Cc1cccc(-n2c(SCc3cc(=O)n4ccsc4n3)nc3ccccc32)c1	2.94µM*	20.3*	12.5%	23.4	-18.6%	4.15µM*
CSc1ccccc1NC(=O)COC(=O)CSc1ccc(C)cc1	3.5%	x	x	x	x	36.2%
O=C(Nc1nccs1)c1nc[nH]c1C(=O)NCc1ccccc1	u	x	x	x	2.2%	u
COC(=O)Cc1cc(=O)oc2cc(O)ccc12	1.3%	6.2	5.8%	-9.3	-1.3%	43.8%
COc1ccc(C(=O)c2sc(Nc3ccccc3)nc2C)cc1	-15.3%	7.3	-31.6%	7.5	-3.5%	u
O=C(O)CCCNC(=O)/C=C/c1ccco1	32.8%	-2.3	-3.3%	-9.2	0.3%	55.1%
COc1cccc(/C=C(/C(=O)OCC(=O)NC2CCCC(C)C2C)c2ccccc2)c1 (stereo not drawn)	13.1µM*	-4.0	-17.8%	-4.2	-27.8%	u
COc1cc(CC(=O)OCC(=O)N2C(C)CCCC2C)cc(OC)c1OC (stereo not drawn)	-6.3%	6.0	-1.6%	-0.1	1.4%	1.6%
COc1ccc(/C=N\NC(=O)c2ccc(-c3ccccc3)cc2)c(OC)c1OC	8.9%	1.0	9.9%	-4.9	4.2%	0.828µM*
O=C(NCC1COCCO1)c1cc(COc2c(F)cccc2F)on1 (stereo not drawn)	12.2%	26.0*	-2.7%	30.4	0.2%	-18.7%
COCCNc1nc(N)c([N+](=O)[O-])c(NCC2CCCO2)n1 (stereo not drawn)	-2.3%	-3.4	1.1%	10.5	16.4%	-5.3%
